Measured values from PubChem BioAssay (NCATS).
“And” between values parts separate entries of the source, which are not always exact repeats. Identical values can stand only once. Results filed as inconclusive are left out. More than one record can exist for a structure, and the calls need not agree. The source made the active and inactive calls. Unless noted, the call rests on the fitted dose curve; in most records, active means well fitted curve in either direction with a large enough effect (not every such curve was filed as active); inconclusive means small, poorly fitted or top-dose-only effect, or another doubt; inactive means flat fitted curve, though single readings scatter.

Assays:
[1] = AP1 Signaling Pathway (AID 357);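 further: ME-180 reporter cells stimulated with EGF at its EC50 level; on the % scale 0 is the no-effect control and ±100 the full control effect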
Summary of the method: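 First, ME-180 AP-1-bla cells were cultured overnight at 37 °C in low-serum Opti-MEM. Next, titrated compounds with EC50 EGF were incubated 5 hours. Finally, CCF4 was added for 2.5 hours and the 460/530 nm ratio recorded.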

[2] = target: Cytochrome P450 1A2 (Homo sapiens) (UniProt P05177); test: p450-cyp1a2 (AID 410; calls by dose curve; further: potency means the concentration at half of the fitted maximal effect;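 on activity change, negative = inhibition: -100% = full effect of reference inhibitor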)
Summary of the method: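 Luminescent demethylation readout: Luciferin-ME (100uM, equal to Km) turned over by 20nM CYP1A2 for 60 min at room temperature after NADPH regeneration addition, following 10 min compound preincubation. Normalization used 57 uM furafylline as full inhibition.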

[3] = Cell Viability - Jurkat (AID 426;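 active means dose-dependent loss of cell ATP signal giving a full or clear fitted curve, ranked by lower potency value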; further: potency means the concentration at half of the fitted maximal effect); conditions: qHTS
Summary of the method: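 Cytotoxicity taken as drop in cellular ATP (CellTiter-Glo luminescence, 20 min room temperature) after 40 hr, 37C treatment of 5000 Jurkat Clone E6-1 cells per well; concentration-response fitted with Hill equation for AC50.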

[4] = Cell Viability - Hek293 (AID 427;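 active means compounds whose dose-response curve shows a full or clear partial loss of cell viability, called from curve shape rather than a numeric limit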;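 further: potency means the concentration at half of the fitted maximal effect; cells exposed to compound for 40 hours at 37 °C before reading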); conditions: qHTS
Summary of the method: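 Luminescent ATP content (CellTiter-Glo, 20 min at room temperature) was measured after a 40 hr, 37 °C compound exposure of HEK293 cells. AC50 values came from Hill-equation fits of qHTS concentration-response data normalized to DMSO and 100 uM tamoxifen.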

[5] = Cell Viability - HepG2 (AID 433; calls by dose curve;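 further: potency means the concentration at half of the fitted maximal effect; potency for ATP loss meaning cytotoxicity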); conditions: qHTS
Summary of the method: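 In this qHTS format, a 40 h, 37 °C compound incubation of HepG2 cells in complete medium precedes a 20 min CellTiter-Glo step at room temperature. Tamoxifen and doxorubicin serve as positive controls; Hill-equation fits yield AC50.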

[6] = Cell Viability - MRC5 (AID 434; calls by dose curve;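 further: potency means the concentration at half of the fitted maximal effect; potency reflects cytotoxicity seen as loss of intracellular ATP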); conditions: MRC5 lung fibroblast viability, qHTS
Summary of the method: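 ATP luminescence read-out (CellTiter-Glo, 20 min RT) after 40 hr, 37 °C compound exposure of 1500 MRC5 cells/well. Data normalized to DMSO (basal) and 100 uM tamoxifen (100% inhibition); AC50 from standard Hill equation.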

[7] = NFAT Signaling Pathway (AID 444); conditions: Jurkat NFAT-bla M1, carbachol, beta-lactamase ratio, 5 h;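 further: carbachol stimulus at about its EC50 of 1 µM final; on the % scale 0 is the no-effect control and ±100 the full control effect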
Summary of the method: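 Jurkat cells with NFAT-driven β-lactamase reporter and co-expressed M1 receptor, stimulated with carbachol (final 1 uM, ~EC50), compound titration, 5 h at 37 °C. CCF4 loaded 1 h at RT; 460/530 nm ratio gave %activity and AC50.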

[8] = Stat Signaling Pathway (AID 446);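 further: ME-180 cervical cancer cells given 40 pM IL-6 alongside compound; SIE-controlled beta-lactamase reporter measured as 460/530 nm FRET emission ratio; on the % scale 0 is the no-effect control and ±100 the full control effect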
Summary of the method: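 FRET read-out (405 nm excitation, 460/530 nm emission) of a beta-lactamase reporter under a STAT-inducible element in ME-180 cervical carcinoma cells. Cells with compound receive 40 pM IL-6 for 5 h. Values are normalised to AC90 stimulation and AC90 JAK-inhibitor controls.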

[9] = target: Mitogen-activated protein kinase 10 (Mus musculus) (UniProt Q61831); test: JNK3 AlphaScreen Assay (AID 530);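 further: kinase came from lysate of stimulated human HepG2 cells; signal reports phosphorylation of biotinylated GST-cJun 1-79 at Ser73 with 10 µM ATP; on the % scale 0 is the no-effect control and ±100 the full control effect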
Summary of the method: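 Activity was read by AlphaScreen after JNK3-containing HepG2 lysate (cytokine pre-activated) phosphorylated biotinylated GST-cJun with 10 uM ATP at room temperature. Phospho-Ser73 cJun antibody with Protein-A acceptor beads provided detection.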

[10] = Cell Viability - N2a (AID 540; active means well fitted curve in the direction sought with a large enough effect; an effect the other way counts as inactive or inconclusive;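 further: plate controls were DMSO alone for no effect and tamoxifen control for full effect; nearly all actives have a fitted effect of over 45% in size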); conditions: N2a mouse neuroblastoma cell viability; activity change, negative = cytotoxicity: at 92.2 µM (top of the series)
Summary of the method: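 CellTiter-Glo ATP luminescence, read 20 min after reagent at room temperature, reported viability following 40 h compound treatment at 37 °C. N2a mouse neuroblastoma cells seeded 1500/well; Hill equation gave AC50.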

[11] = Cell Viability - HUV-EC-C (AID 542; active means well fitted curve in the direction sought with a large enough effect; an effect the other way counts as inactive or inconclusive; further: on the % scale 0 is the no-effect control and ±100 the full control effect; nearly all actives have a fitted effect of over 35% in size)
Summary of the method: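 CellTiter-Glo luminescence measured ATP loss in HUV-EC-C cells (1000/well) after 40 hr compound exposure at 37 °C, in complete culture medium. Concentration-response data were Hill-fitted to give AC50.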

[12] = Cell Viability - H-4-II-E (AID 543; active means well fitted curve in the direction sought with a large enough effect; an effect the other way counts as inactive or inconclusive; further: nearly all actives have a fitted effect of over 35% in size; further: potency means the concentration at half of the fitted maximal effect)
Summary of the method: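 CellTiter-Glo luminescence (intracellular ATP) measured after 40 h compound exposure at 37 °C in H-4-II-E rat hepatoma cells seeded at 1500/well. Values are AC50s fitted with the standard Hill equation.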

[13] = Cell Viability - SH-SY5Y (AID 544; active means well fitted curve in the direction sought with a large enough effect; an effect the other way counts as inactive or inconclusive; further: nearly all actives have a fitted effect of over 55% in size; further: potency means the concentration at half of the fitted maximal effect;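 on viability change, negative = cytotoxic: 0% = DMSO alone and -100% = 100 µM tamoxifen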); conditions: SH-SY5Y neuroblastoma cell viability; viability change, negative = cytotoxic: at 92.2 µM (top of the series)
Summary of the method: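 Cytotoxicity measured via ATP-dependent luciferase luminescence (CellTiter-Glo) following 40 h, 37 °C exposure of 1500 SH-SY5Y cells per well. Concentration-response data were fitted with the standard Hill equation to give AC50.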

[14] = Cell Viability - Renal Proximal Tubule (AID 545; active means well fitted curve in the direction sought with a large enough effect; an effect the other way counts as inactive or inconclusive;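 further: 0% = DMSO only and -100% = 100 µM tamoxifen; nearly all actives have a fitted effect of over 40% in size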)
Summary of the method: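 In this qHTS format, normal rat kidney-derived proximal tubule cells in complete culture medium receive compound titrations, then sit 40 hours at 37 °C before luciferase-based ATP quantitation; potency is reported as AC50 from concentration-response curves.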

[15] = Cell Viability - BJ (AID 421; calls by dose curve;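 further: potency means the concentration at half of the fitted maximal effect; cells exposed to compound for 40 hours at 37 °C before readout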); conditions: BJ fibroblast viability, qHTS
Summary of the method: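 Cytotoxicity as drop in intracellular ATP (CellTiter-Glo, 20 min RT) after 40 hr compound exposure of BJ fibroblasts at 37 °C. Titrations scaled between DMSO and 100 uM tamoxifen, Hill-fitted for AC50.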

[16] = target: Glucocorticoid receptor (Homo sapiens) (UniProt P04150); test: GR-GFP Redistribution (AID 450;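 active means compounds whose dose series gives a full or clear partial fitted curve of increased nuclear translocation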; further: potency means the concentration at half of the fitted maximal effect); conditions: U2OS GR-GFP nuclear translocation, laser cytometry, 2 h
[17] = target: Glucocorticoid receptor (Homo sapiens) (UniProt P04150); test: GR-EFC Redistribution (AID 451; calls by dose curve; further: potency means the concentration at half of the fitted maximal effect); conditions: CHO-K1 GR-EFC translocation, beta-gal luminescence, 2 h
Summary of the method: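 CHO-K1 cells expressing nuclear EA and GR-ED fragments of b-gal; compounds titrated up to 46 uM final, 2 h at 37 C. GR nuclear translocation read as complemented b-gal luminescence after 1 h RT detection.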

[18] = Cell Viability - SK-N-SH (AID 435; calls by dose curve; further: potency means the concentration at half of the fitted maximal effect); conditions: SK-N-SH neuroblastoma cell viability qHTS
Summary of the method: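 Human neuroblastoma line, 40 h exposure at 37 °C, ATP quantified via luciferase luminescence; DMSO and 100 uM tamoxifen define 0 and 100% inhibition for AC50 fitting.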

[19] = Cell Viability - NIH 3T3 (AID 541; active means well fitted curve in the direction sought with a large enough effect; an effect the other way counts as inactive or inconclusive;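 further: plate controls were DMSO alone for no effect and tamoxifen positive control for full effect; nearly all actives have a fitted effect of over 25% in size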); conditions: NIH 3T3 cell viability, qHTS; activity change, negative = cytotoxicity: at 92.2 µM (top of the series)
Summary of the method: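 Intracellular ATP (CellTiter-Glo luminescence, 20 min at room temperature) measured after 40 hr compound exposure at 37 °C of 1000 NIH 3T3 mouse fibroblasts/well in complete medium; AC50 derived by Hill-equation modelling of qHTS concentration-response curves.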

[20] = target: Lysosomal acid glucosylceramidase (Homo sapiens) (UniProt P04062); test: Glucocerebrosidase-p2 (AID 348; in the data active means potency below about 10 µM; further: potency means the concentration at half of the fitted maximal effect); conditions: purified GBA, blue fluorogenic substrate, 40 min
Summary of the method: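 Normal human glucocerebrosidase (0.2 nM) with blue fluorogenic substrate (80 uM final) in citrate/phosphate pH 5.9 with 10mM sodium taurocholate, 0.01% tween-20; 40 min RT, NaOH/glycine stop; fluorescence Ex 365/Em 440; AC50 from a titration from 0.6 nM upwards.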

Sequence of Cytochrome P450 1A2 (Homo sapiens) (P05177 whole entry, looked up): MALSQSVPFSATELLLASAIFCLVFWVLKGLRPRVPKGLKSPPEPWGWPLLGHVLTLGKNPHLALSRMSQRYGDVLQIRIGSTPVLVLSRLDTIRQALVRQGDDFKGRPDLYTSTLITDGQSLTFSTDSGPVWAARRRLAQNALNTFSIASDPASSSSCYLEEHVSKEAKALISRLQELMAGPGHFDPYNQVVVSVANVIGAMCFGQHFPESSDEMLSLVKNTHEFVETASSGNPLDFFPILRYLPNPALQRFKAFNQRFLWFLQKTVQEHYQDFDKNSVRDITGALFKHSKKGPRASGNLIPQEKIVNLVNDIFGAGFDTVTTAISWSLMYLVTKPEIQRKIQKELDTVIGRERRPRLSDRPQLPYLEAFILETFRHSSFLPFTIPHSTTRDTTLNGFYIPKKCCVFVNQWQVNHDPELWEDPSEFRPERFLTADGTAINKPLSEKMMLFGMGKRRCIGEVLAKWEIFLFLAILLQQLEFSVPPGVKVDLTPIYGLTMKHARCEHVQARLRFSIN
Sequence of Glucocorticoid receptor (Homo sapiens) (P04150 whole entry, looked up, the tested form may be a part): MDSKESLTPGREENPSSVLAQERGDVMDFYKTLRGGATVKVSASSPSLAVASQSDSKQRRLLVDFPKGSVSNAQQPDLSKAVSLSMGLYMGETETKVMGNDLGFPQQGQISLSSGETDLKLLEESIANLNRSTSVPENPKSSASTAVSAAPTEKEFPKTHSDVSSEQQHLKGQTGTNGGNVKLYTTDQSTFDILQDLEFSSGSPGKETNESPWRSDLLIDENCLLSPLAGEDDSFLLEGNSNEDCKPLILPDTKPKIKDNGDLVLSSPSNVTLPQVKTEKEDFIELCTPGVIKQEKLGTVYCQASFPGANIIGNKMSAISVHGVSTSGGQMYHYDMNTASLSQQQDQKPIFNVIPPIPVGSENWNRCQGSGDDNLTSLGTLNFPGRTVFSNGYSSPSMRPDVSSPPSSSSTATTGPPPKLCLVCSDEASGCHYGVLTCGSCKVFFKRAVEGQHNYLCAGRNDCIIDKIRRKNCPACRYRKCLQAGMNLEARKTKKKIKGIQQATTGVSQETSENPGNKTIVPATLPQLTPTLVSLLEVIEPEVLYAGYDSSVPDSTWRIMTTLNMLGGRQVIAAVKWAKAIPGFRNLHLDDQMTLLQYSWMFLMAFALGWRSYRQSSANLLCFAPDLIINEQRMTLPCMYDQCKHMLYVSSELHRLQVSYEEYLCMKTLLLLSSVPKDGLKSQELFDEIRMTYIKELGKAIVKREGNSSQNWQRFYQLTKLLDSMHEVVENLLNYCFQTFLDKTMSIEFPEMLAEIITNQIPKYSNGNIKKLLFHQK
Sequence of Lysosomal acid glucosylceramidase (Homo sapiens) (P04062 whole entry, looked up): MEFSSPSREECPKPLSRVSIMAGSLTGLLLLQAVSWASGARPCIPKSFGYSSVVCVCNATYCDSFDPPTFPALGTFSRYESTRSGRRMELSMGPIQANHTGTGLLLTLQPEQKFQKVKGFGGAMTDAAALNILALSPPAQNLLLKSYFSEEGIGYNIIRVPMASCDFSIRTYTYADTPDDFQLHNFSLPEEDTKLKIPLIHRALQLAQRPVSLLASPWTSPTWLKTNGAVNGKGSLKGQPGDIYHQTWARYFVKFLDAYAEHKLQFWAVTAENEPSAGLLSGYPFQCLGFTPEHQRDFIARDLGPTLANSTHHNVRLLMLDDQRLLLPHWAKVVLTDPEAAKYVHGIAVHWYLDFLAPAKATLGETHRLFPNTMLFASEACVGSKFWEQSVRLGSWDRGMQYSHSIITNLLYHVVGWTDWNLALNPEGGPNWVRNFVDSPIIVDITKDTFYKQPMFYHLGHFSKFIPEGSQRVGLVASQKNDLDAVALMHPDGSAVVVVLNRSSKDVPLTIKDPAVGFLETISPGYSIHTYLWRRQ

CC(C)C(=O)Nc1ccc([N+](=O)[O-])c(C(F)(F)F)c1
active: Potency [2] 2 µM and 316 nM | activity change, negative = cytotoxicity [10] -119% | Potency [12] 39.8 µM
inactive: outcome [1] | Potency [3] > 92 µM | Potency [4] 53.5 µM | Potency [5] > 92 µM | Potency [6] > 92 µM | activity change, negative = inhibition ([7]; at 17.2 µM (top of the series)) -0.457% | activity change, negative = inhibition ([7]; at 38 µM (top of the series)) 9.16% | outcome [8] | outcome [9] | outcome [11] | Potency [13] | Potency [14]

CC(COc1ccccc1)N(CCCl)Cc1ccccc1 (stereo not given)
inactive: outcome [1] | Potency [15] > 92 µM | Potency [6] > 92 µM | outcome [8] | Potency [16] > 20.6 µM | outcome [9]
active: Potency [5] 38.6 µM | activity change, negative = cytotoxicity [10] -85.6% | Potency [13] 31.6 µM

Clc1ccc2c(c1)C(N1CCNCC1)=Nc1ccccc1O2
inactive: outcome [1] | outcome [8] | Potency [16] > 46 µM and > 20.6 µM | Potency [17] > 46 µM and > 20.6 µM | outcome [9]
active: Potency [2] 12.6 µM and 3.98 µM

O=C1N(c2ccccc2)c2ccccc2C1(Cc1ccncc1)Cc1ccncc1
active: Potency [2] 15.8 µM
inactive: outcome [1] | activity change, negative = inhibition ([7]; at 38 µM (top of the series)) -6.55% | outcome [8] | Potency [16] > 46 µM | Potency [17] > 46 µM | outcome [9]

COc1ccc2[nH]cc(CCNC(C)=O)c2c1
inactive: outcome [1] | Potency [15] > 92 µM | Potency [3] > 92 µM | Potency [4] > 92 µM | Potency [5] > 92 µM | Potency [6] > 92 µM | Potency [18] > 92 µM | activity change, negative = inhibition ([7]; at 17.2 µM (top of the series)) -17.4% | activity change, negative = inhibition ([7]; at 38 µM (top of the series)) 14.9% | outcome [8] | Potency [16] > 46 µM and > 20.6 µM | Potency [17] > 46 µM and > 20.6 µM | outcome [9] | activity change, negative = cytotoxicity [10] -15.6% and 3.75% | Potency [19] | outcome [11] | Potency [12] | Potency [13] | Potency [14]

Nc1nnc(-c2cccc(Cl)c2Cl)c(N)n1
inactive: outcome [1] | Potency [2] | activity change, negative = inhibition ([7]; at 17.2 µM (top of the series)) -16.5% | activity change, negative = inhibition ([7]; at 38 µM (top of the series)) 15.4% | outcome [8] | outcome [9]

CN(C)CCC=C1c2ccccc2C=Cc2ccccc21
inactive: Potency [20] > 11.4 µM | outcome [8] | Potency [16] > 46 µM and > 20.6 µM | Potency [17] > 46 µM and > 20.6 µM and > 9.22 µM | outcome [9]
inactive and 12.6 µM (active): Potency [2]
active: activity change, negative = inhibition ([7]; at 7.69 µM (top of the series)) -78.7%

COc1ccc(CCN(C)CCCC(C#N)(c2ccc(OC)c(OC)c2)C(C)C)cc1OC (stereo not given)
inactive: outcome [1] | Potency [15] > 92 µM | Potency [4] > 92 µM | Potency [6] > 92 µM | Potency [18] > 92 µM | outcome [8] | outcome [9] | activity change, negative = cytotoxicity [10] -16.5% | outcome [11] | Potency [13] | Potency [14]

NCCCCCC(=O)O
inactive: outcome [1] | Potency [2] | activity change, negative = inhibition ([7]; at 17.2 µM (top of the series)) -9.25% | activity change, negative = inhibition ([7]; at 38 µM (top of the series)) 21.3% | outcome [8] | Potency [16] > 46 µM and > 20.6 µM | Potency [17] > 46 µM and > 20.6 µM | outcome [9]

CN1CCC(=C2c3ccccc3CC(=O)c3sccc32)CC1
inactive: outcome [1] | Potency [2] | outcome [8] | Potency [16] > 46 µM and > 20.6 µM | Potency [17] > 46 µM and > 20.6 µM | outcome [9]
active: activity change, negative = inhibition ([7]; at 17.2 µM (top of the series)) -94.3%

CN(C)C(=O)C(CCN1CCC(O)(c2ccc(Cl)cc2)CC1)(c1ccccc1)c1ccccc1
inactive: outcome [1] | activity change, negative = inhibition ([7]; at 17.2 µM (top of the series)) -23.1% | activity change, negative = inhibition ([7]; at 38 µM (top of the series)) -13.2% | outcome [8] | Potency [16] > 46 µM and > 20.6 µM | Potency [17] > 46 µM and > 20.6 µM | outcome [9]

NS(=O)(=O)c1cc2c(cc1Cl)NCNS2(=O)=O
inactive: outcome [1] | Potency [15] > 92 µM | Potency [3] > 92 µM | Potency [4] > 92 µM | Potency [5] > 92 µM | Potency [6] > 92 µM | Potency [18] > 92 µM | activity change, negative = inhibition ([7]; at 17.2 µM (top of the series)) 3.92% and 9.7% | activity change, negative = inhibition ([7]; at 38 µM (top of the series)) 0.292% | outcome [8] | Potency [16] > 46 µM and > 20.6 µM | Potency [17] > 46 µM and > 20.6 µM | outcome [9] | activity change, negative = cytotoxicity [10] -6.72% | Potency [19] | outcome [11] | Potency [12] | Potency [13] | Potency [14]

Cc1cc(C(C)(C)C)c(O)c(C)c1CC1=NCCN1
inactive: outcome [1] | Potency [2] | outcome [8] | Potency [16] > 46 µM and > 20.6 µM | Potency [17] > 46 µM and > 20.6 µM | outcome [9]

NC(=O)OCC(COC(N)=O)c1ccccc1
inactive: outcome [1] | Potency [2] | activity change, negative = inhibition ([7]; at 17.2 µM (top of the series)) 3.58% | activity change, negative = inhibition ([7]; at 38 µM (top of the series)) 8.56% | outcome [8] | Potency [16] > 46 µM and > 20.6 µM | Potency [17] > 46 µM | outcome [9]
